Experimental data published in publication PMC5540273 (PLoS ONE, 2017).

system: FGFR3; conditions: concentration: 1 μM, replicates: in singlicate; n = 1
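Further: KINOMEscan kinase panel screen.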

Row | Compound | %Inh [%]
1 | Nc1ncnc2c1ncn2-c1ccc(Cl)cc1 [AH2635] | 8
2 | Nc1nc(-c2ccccc2F)c(-c2ccnc3ccccc23)s1 [GW560459] | 0
3 | COc1cc2ncn(-c3cc(OCc4ccc(S(C)(=O)=O)cc4)c(C(N)=O)s3)c2cc1OC [GW869979] | 4
4 | CCC(=O)c1c(-c2ccccc2)c2cc(Cl)ccc2c(=O)n1Cc1cc(C(=O)NC2CC2)n(C)n1 | 0
5 | Nc1n[nH]c2nnc(-c3ccccc3)c(-c3ccccc3)c12 [GW554060] | 32
6 | OCCCNc1nccc(-c2c(-c3cccc(C(F)(F)F)c3)nn3cc(C(F)(F)F)ccc23)n1 [GW630813] | 0
7 | O=C(NCCNc1ccnc(Nc2ccc(F)cc2)n1)Nc1ccc2c(c1)OCO2 [GSK1379882] | 2
8 | CCC(=O)c1c(-c2ccccc2)c2cc(Cl)ccc2c(=O)n1Cc1cc(S(C)(=O)=O)n(CCC(C)(C)O)n1 | 29
9 | FC(F)(F)c1ccc(-c2ncn(CCCN3CCOCC3)c2-c2ccncc2)cc1 [SB-217780] | 6
10 | COC(=O)c1c(-c2ccccc2)c2cc(Br)ccc2c(=O)n1Cc1ccc(S(C)(=O)=O)cc1 | 2
11 | CCCNC(=O)Nc1ccc(Oc2ncnc3ccn(C)c23)cc1 | 0
12 | CCn1c(-c2ccoc2)nc2cnccc21 [SB-733887] | 0
13 | CCn1c(-c2nonc2N)nc2ccccc21 [SB-693162/GW549034] | 14
14 | Cc1nc(N(C)[C@H]2CN(C(=O)CC#N)CC[C@H]2C)c2cc[nH]c2n1 | 0
15 | CCC(=O)c1c(-c2ccccc2)c2cc(Cl)ccc2c(=O)n1Cc1ccc(C(=O)O)cc1 | 0
16 | COc1ccc(Nc2nccc(N3CCC(NS(=O)(=O)c4ccc(NC(C)=O)cc4)C3)n2)cc1 (stereo not shown) [GSK1379729] | 18
17 | CCc1nc(-c2cccc(C)c2)c(-c2ccncc2)s1 | 0
18 | COc1cc(Nc2ccnc3ccc(C(F)(F)F)cc23)cc(OC)c1OC [GW577382] | 3
19 | COc1ccc(-c2cc3c(C)nc(N)nc3n([C@H]3CC[C@H](O)CC3)c2=O)cn1 | 0

Row | Compound | %Inh [%]
20 | Cc1ccc(-c2ccc3c(ccc4sc5c(c43)NC[C@@H](C)N=C5N(C)C)n2)cn1 | 0
21 | Cc1nnc(-c2ccc(C)c(-c3ccc(C(=O)O)cc3)c2)o1 [GW608005] | 0
22 | COC(=O)c1c(-c2ccccc2)c2cc(C)ccc2c(=O)n1Cc1ccccc1 | 0
23 | COc1cccc(C2=C(Nc3cccc(C(=O)O)c3)C(=O)NC2=O)c1 [SB-390770] | 48
24 | Fc1cccc(CSc2nnc(-c3ccc4c(c3)CCO4)o2)c1 | 0
25 | Cc1cccc(-c2cc(-c3c[nH]nc3-c3ccccn3)ccn2)c1 [GW679395] | 0
26 | CN(C)c1cc(-c2ccc3c(N)n[nH]c3c2)nc(N)n1 [GSK2219329] | 7
27 | Cn1c(=O)c(F)c(Nc2ccc(I)cc2F)c2c(=O)n(OC[C@H](O)CO)cnc21 | 0
28 | Cc1nnc(-c2ccc3ncn(-c4ccc(S(C)=O)cc4)c3c2)o1 (stereo not shown) | 9
29 | CCC(=O)c1c(-c2ccccc2)c2cc(Cl)ccc2c(=O)n1Cc1cc(S(C)(=O)=O)n(CC(N)=O)n1 | 2
30 | COc1cccc(-n2cnc3c(N)ncnc32)c1 [SKF-97416] | 0
31 | CCCC(=O)Nc1n[nH]c2ncc(-c3cccc4ccccc34)cc12 [SB-642057] | 0
32 | CN1C(=O)C(Nc2cc(Cl)c(O)c(Cl)c2)=C(c2ccc(Cl)cc2)C1=O [SB-404321] | 9
33 | Nc1nccc2scc(-c3ccc4c(c3)CCN4C(=O)Cc3ccccc3)c12 [GSK2576924] | 27
34 | CCc1ccc(-c2ccc3c(c2)-c2nn(C)cc2S(=O)(=O)N3C)cc1 | 0
35 | O=C(NCc1cccs1)c1cc(C(=O)c2c(Cl)cccc2Cl)c[nH]1 [GW823670] | 0
36 | COC(=O)c1c(-c2ccccc2)c2cc(Br)ccc2c(=O)n1Cc1ccc(NC(=O)CCC(=O)O)cc1 | 0
37 | COc1ccc(CNC(=O)NC2CCN(c3ccnc(Nc4ccc(F)cc4)n3)C2)cc1 (stereo not shown) [GSK1379706] | 22
